This is part of a sample that, as a whole, favours compounds with a hit. Of some 83,000 tested, about 20% had one in any assay.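 Plates (96-well) were seeded with cells, treated with compound at one concentration, and incubated for 48 hours before percent growth was determined.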 Active and inactive are the calls of the source. How the source made its calls: active means growth percent below 10; inactive means the rest.
How the values were obtained:
Assay in all cases: NCI-60 one-dose screen, 48 h (100 = growth as untreated, 0 = no growth, -100 = all killed)
HCT-15 colon = settings: 10 µM unless noted
HT29 colon = settings: 10 µM unless noted
SNB-75 CNS = settings: 10 µM unless noted
SNB-19 CNS = settings: 10 µM unless noted
U251 CNS = settings: 10 µM unless noted
PC-3 prostate = settings: 10 µM unless noted
SK-MEL-5 melanoma = settings: 10 µM unless noted
UACC-62 melanoma = settings: 10 µM unless noted
SK-MEL-28 melanoma = settings: 10 µM unless noted
LOX IMVI melanoma = settings: 10 µM

Measured: growth

COc1cc(-c2ccc(/C=N/NC(=O)c3[nH]c4ccc(Br)cc4c3-c3ccccc3)s2)cc(OC)c1OC
inactive: HCT-15 colon 66% | HT29 colon 93.6% | SNB-75 CNS 66.4% | SNB-19 CNS 63.9% | U251 CNS 63.4% | PC-3 prostate 76.5% | SK-MEL-5 melanoma 89.8% | UACC-62 melanoma 84.5% | SK-MEL-28 melanoma 84.1%

O=c1cc(-c2ccccc2)oc2cc(OCCCC[P+](c3ccccc3)(c3ccccc3)c3ccccc3)cc(O)c12
active: HCT-15 colon -94.2% | HT29 colon -65% | SNB-75 CNS -80.7% | SNB-19 CNS -44.5% | U251 CNS -57.4% | PC-3 prostate -87.3% | SK-MEL-5 melanoma -98.4% | UACC-62 melanoma -59.5% | LOX IMVI melanoma -90.1% | SK-MEL-28 melanoma -98.4%

COc1cc(C2CC(c3ccc(S(=O)(=O)NCCNc4nc(Nc5ccc(F)cc5)nc(N(C)C)n4)cc3)=Nc3c(N)nc(N)nc3N2)cc(OC)c1OC (stereo unspecified)
inactive: HCT-15 colon 92.5% | HT29 colon 96.5% | SNB-75 CNS 82.8% | SNB-19 CNS 67.5% | U251 CNS 69.6% | PC-3 prostate 86.3% | SK-MEL-5 melanoma 64.2% | UACC-62 melanoma 76.4% | LOX IMVI melanoma 66.9% | SK-MEL-28 melanoma 88.1%

CC1(C)CC[C@]2(C(=O)O)CC[C@]3(C)C(=CCC4[C@@]5(C)C[C@@H](O)[C@@H]6OC(c7cccc(Br)c7)OC[C@@]6(C)C5CC[C@]43C)C2C1 (stereo partly specified)
inactive: HCT-15 colon 20.7% | HT29 colon 21.5% | SNB-75 CNS 85.1% | SNB-19 CNS 47.1% | U251 CNS 22.9% | PC-3 prostate 25.3% | SK-MEL-5 melanoma 41.3% | UACC-62 melanoma 55.5% | LOX IMVI melanoma 16.5% | SK-MEL-28 melanoma 74.2%

Cn1cc(-c2cc(N)n3nc(-c4cn(C)c5ccccc45)cc3n2)c2cc(Cl)ccc21
active: HCT-15 colon -78.3% | HT29 colon -67.2% | SNB-75 CNS -44% | SNB-19 CNS -0.728% | U251 CNS -74.5% | PC-3 prostate -38.1% | SK-MEL-5 melanoma -67% | UACC-62 melanoma -56.2% | LOX IMVI melanoma -86.5% | SK-MEL-28 melanoma -86.7%

Cn1cc(-c2cc(N)n3nc(-c4cn(C)c5ccc(Cl)cc45)cc3n2)c2ccccc21
inactive: HCT-15 colon 100% | HT29 colon 105% | SNB-75 CNS 89% | SNB-19 CNS 108% | U251 CNS 103% | PC-3 prostate 110% | SK-MEL-5 melanoma 98.5% | UACC-62 melanoma 98.2% | LOX IMVI melanoma 110% | SK-MEL-28 melanoma 97.4%

O=C(N/N=C/c1ccc(-c2ccc(O)cc2)s1)c1[nH]c2ccc(Br)cc2c1-c1ccccc1
active: HCT-15 colon 6.81% | HT29 colon -71.4% | SNB-75 CNS -12.7% | PC-3 prostate 7.47% | SK-MEL-5 melanoma 5.31% | UACC-62 melanoma -13.1% | SK-MEL-28 melanoma 1.23%
inactive: SNB-19 CNS 20.2% | U251 CNS 25.7%

CNC(=O)c1cccc(NC(=O)c2ccc3c(c2)nnn3/C(C#N)=C/c2ccccn2)c1
active: HCT-15 colon -31.3% | HT29 colon -84.4% | U251 CNS -12.4% | PC-3 prostate 2.89% | SK-MEL-5 melanoma -13.4% | UACC-62 melanoma -86.6% | SK-MEL-28 melanoma -76.6%
inactive: SNB-75 CNS 73% | SNB-19 CNS 71%

CCOC(=O)C1=C(N)N(c2ccccc2)C2=C(C(=O)CC(C)(C)C2)C1c1ccc(N2CCOCC2)cc1 (stereo unspecified)
inactive: HCT-15 colon 97.8% | HT29 colon 112% | SNB-75 CNS 91.4% | SNB-19 CNS 92.9% | U251 CNS 98.7% | PC-3 prostate 94.6% | SK-MEL-5 melanoma 98.7% | UACC-62 melanoma 83% | LOX IMVI melanoma 93.2% | SK-MEL-28 melanoma 107%

O=C(NNc1ccccc1)n1c(=O)c2ccccc2c(=O)n1-c1ccccc1
inactive: HCT-15 colon 91.4% | HT29 colon 98.8% | SNB-75 CNS 80.3% | SNB-19 CNS 94.6% | U251 CNS 94.1% | PC-3 prostate 92.6% | SK-MEL-5 melanoma 101% | UACC-62 melanoma 91.2% | SK-MEL-28 melanoma 104%

C#C[C@]1(O)CC[C@H]2[C@@H]3CC=C4c5sc(-c6ccc(O)c(O)c6)nc5CC[C@]4(C)[C@H]3CC[C@@]21C
active: HCT-15 colon -82.2% | HT29 colon -80.2% | SNB-75 CNS -81.4% | SNB-19 CNS -89.4% | U251 CNS -94.3% | PC-3 prostate -58.9% | SK-MEL-5 melanoma -98.4% | UACC-62 melanoma -74.7% | LOX IMVI melanoma -92.9% | SK-MEL-28 melanoma -80.3%
